Laboratory results: paper PMC11208138

Columns and labels:
Test in all cases: cross-link between two proteins; cross-linking mass spectrometry
NHP2-like protein 1 = NHP2-like protein 1 (UniProt P55769)
[1] = target: Ubiquitin carboxyl-terminal hydrolase 39 (UniProt Q53GS9)
[2] = target: Serine/arginine-rich splicing factor 1 (UniProt Q07955)
[3] = target: Heterogeneous nuclear ribonucleoproteins C1/C2 (UniProt P07910)
Heterogeneous nuclear ribonucleoproteins C1/C2, sequence (P07910 whole entry): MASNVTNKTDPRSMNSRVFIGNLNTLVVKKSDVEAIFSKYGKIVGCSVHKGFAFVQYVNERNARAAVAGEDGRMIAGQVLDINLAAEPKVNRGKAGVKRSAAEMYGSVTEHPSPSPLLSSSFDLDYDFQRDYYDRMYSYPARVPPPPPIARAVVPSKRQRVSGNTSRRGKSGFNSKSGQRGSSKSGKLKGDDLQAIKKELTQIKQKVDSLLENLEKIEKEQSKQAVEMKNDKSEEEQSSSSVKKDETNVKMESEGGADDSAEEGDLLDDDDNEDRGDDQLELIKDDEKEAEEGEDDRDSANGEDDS

Serine/arginine-rich splicing factor 1, sequence (Q07955 whole entry): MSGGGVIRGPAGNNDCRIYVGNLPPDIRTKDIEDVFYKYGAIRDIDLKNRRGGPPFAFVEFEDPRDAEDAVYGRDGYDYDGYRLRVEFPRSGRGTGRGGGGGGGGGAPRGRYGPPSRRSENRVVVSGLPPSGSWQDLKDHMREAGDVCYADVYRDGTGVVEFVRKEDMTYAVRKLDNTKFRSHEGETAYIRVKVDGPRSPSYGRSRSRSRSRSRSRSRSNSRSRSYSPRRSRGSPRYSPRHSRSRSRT
NHP2-like protein 1, sequence (P55769 whole entry): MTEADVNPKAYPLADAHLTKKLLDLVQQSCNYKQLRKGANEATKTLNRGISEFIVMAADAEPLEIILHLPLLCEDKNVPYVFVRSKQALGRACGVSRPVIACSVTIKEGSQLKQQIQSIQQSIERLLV
Ubiquitin carboxyl-terminal hydrolase 39, sequence (Q53GS9 whole entry): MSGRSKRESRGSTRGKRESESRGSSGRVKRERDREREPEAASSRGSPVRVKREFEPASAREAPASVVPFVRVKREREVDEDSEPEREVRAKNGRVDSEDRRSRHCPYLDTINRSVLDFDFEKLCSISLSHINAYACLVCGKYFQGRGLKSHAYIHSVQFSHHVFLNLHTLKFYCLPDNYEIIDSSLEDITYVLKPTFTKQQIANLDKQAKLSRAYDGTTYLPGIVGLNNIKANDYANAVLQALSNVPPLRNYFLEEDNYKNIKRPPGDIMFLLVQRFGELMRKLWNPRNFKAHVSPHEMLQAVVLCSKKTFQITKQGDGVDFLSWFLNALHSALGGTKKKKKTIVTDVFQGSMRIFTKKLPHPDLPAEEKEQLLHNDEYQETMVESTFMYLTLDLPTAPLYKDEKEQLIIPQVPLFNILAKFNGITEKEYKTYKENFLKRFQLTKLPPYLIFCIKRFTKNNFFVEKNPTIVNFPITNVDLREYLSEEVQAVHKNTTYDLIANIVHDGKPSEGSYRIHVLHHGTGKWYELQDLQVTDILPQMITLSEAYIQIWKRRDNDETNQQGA

Pre-mRNA-processing factor 6, O94906
listed as a hit (NHP2-like protein 1): yes
listed as a hit [1]: yes

Probable ATP-dependent RNA helicase DDX5, P17844
listed as a hit [2]: yes

Survival of motor neuron-related-splicing factor 30, O75940
listed as a hit [3]: yes
